{"source": "PubChem BioAssay (NCI)", "note": "Compounds without any hit were thinned out: in the full panel of roughly 83,000, 20% have a hit.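 Single-dose data. Exposure time 48 hours. Values below 10 considered active.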 Values without a mark were called inactive. The source made the active and inactive calls.", "data": [{"test_system": "SF-539 CNS", "experiment": "NCI-60 one-dose screen, 48 h (100 = growth as untreated, 0 = no growth, -100 = all killed)", "settings": "10 µM", "values": [{"compound": "O=C(/C=C/c1ccco1)c1nc2ccccc2n1Cc1ccc(Br)cc1", "growth": "26.7%"}, {"compound": "O=C(/C=C/c1ccco1)c1nc2ccccc2n1Cc1ccc(F)cc1", "growth": "64.6%"}, {"compound": "COc1cc2cc(C(=O)N3C[C@@H](CCl)c4c3cc(OC(=O)N3CCN(C)[C@@H]5CSSC[C@@H]53)c3ccccc43)[nH]c2c(OC)c1OC", "growth": "-72.4% (active)"}, {"compound": "C#CC[Se]C(=O)c1ccc2n[se]nc2c1", "growth": "40.3%"}, {"compound": "O=C(/C=C/c1ccc(Cl)cc1Cl)c1nc2ccccc2n1Cc1ccc(F)cc1", "growth": "17.9%"}, {"compound": "O=C(/C=C/c1ccc(Cl)cc1)c1nc2ccccc2n1Cc1ccc(Br)cc1", "growth": "43.8%"}, {"compound": "CCOP(=O)(OCC)C(NC(C)=O)C(=O)SCCN", "note": "(centres undefined)", "growth": "97.5%"}, {"compound": "COc1cc2cc(C(=O)N3C[C@@H](CCl)c4c3cc(OC(=O)N3CCN(C)[C@@H]5CSSC[C@H]53)c3ccccc43)[nH]c2c(OC)c1OC", "growth": "-96% (active)"}, {"compound": "COc1ccc2cc([C@H](C)C(=O)[Se]CCC#N)ccc2c1", "growth": "-67.3% (active)"}, {"compound": "CC12OOC(C)(OO1)C2CCC(=O)OCCNc1ccnc2cc(Cl)ccc12", "note": "(centres undefined)", "growth": "35.6%"}, {"compound": "CC(C)N=C([Se])NC(=O)c1cccs1", "growth": "-63.3% (active)"}, {"compound": "Cc1ccc2[nH]c(=S)n(-c3ccc(F)cc3)c(=O)c2c1", "growth": "94.8%"}, {"compound": "CCOC(=O)C1=C(Nc2ccccc2)C(=O)OC12C(=O)Nc1ccccc12", "note": "(centres undefined)", "growth": "97.6%"}, {"compound": "CC12CCC3(CCC(=O)NCCCNc4ccnc5cc(Cl)ccc45)[C@@](C)(OO[C@]3(C)O1)O2", "growth": "-65.6% (active)"}, {"compound": "CC[C@]12C=CCN3CC[C@@]4(c5ccc(OC)cc5N(C)[C@H]4[C@@](O)(C(=O)OC)[C@@H]1OC(=O)CCCC[P+](C1CCCCC1)(C1CCCCC1)C1CCCCC1)[C@@H]32", "growth": "-93.9% (active)"}, {"compound": "CC(=O)Oc1ccccc1C(=O)[Se]C(=NC(C)C)NC(C)C", "growth": "-98% (active)"}, {"compound": "COCCOCCOCCOc1ccc(-n2cc(CCCN(CCNc3ccnc4cc(Cl)ccc34)C(=O)CCC(=O)O[C@@H]3O[C@@H]4OC5(C)CC[C@H]6[C@H](C)CC[C@@H]([C@H]3C)[C@@]46OO5)nn2)cc1", "growth": "47.4%"}, {"compound": "C[C@H]1[C@@H](CC(=O)N[C@@H](Cc2coc3ccccc23)B(O)O)O[C@@H]2OC3(C)CC[C@H]4[C@H](C)CC[C@@H]1[C@@]24OO3", "growth": "-96.4% (active)"}, {"compound": "COP(=O)(CC(F)(F)C(F)(F)F)OC", "growth": "4.99% (active)"}, {"compound": "CC12OOC(C)(OO1)C2CCC(=O)NCCNc1ccnc2cc(Cl)ccc12", "note": "(centres undefined)", "growth": "102%"}, {"compound": "CC[C@]12C=CCN3CC[C@@]4(c5ccc(OC)cc5N(C)[C@H]4[C@@](O)(C(=O)OC)[C@@H]1OC(=O)CCC[P+](c1ccc(C)cc1)(c1ccc(C)cc1)c1ccc(C)cc1)[C@@H]32", "growth": "-96.6% (active)"}, {"compound": "CC(C)N=C([Se])NC(=O)c1ccccc1", "growth": "-82.9% (active)"}, {"compound": "CC[C@]12C=CCN3CC[C@@]4(c5ccc(OC)cc5N(C)[C@H]4[C@@](O)(C(=O)OC)[C@@H]1OC(=O)CCC[P+](C1CCCCC1)(C1CCCCC1)C1CCCCC1)[C@@H]32", "growth": "-86.5% (active)"}, {"compound": "CC1=C(COCCOC(=O)c2ccc(S(=O)(=O)F)cc2)C2=C(C)C3(CC3)[C@@](C)(O)C(=O)C2=C1", "growth": "-76.2% (active)"}, {"compound": "CC[C@]12C=CCN3CC[C@@]4(c5ccc(OC)cc5N(C)[C@H]4[C@@](O)(C(=O)OC)[C@@H]1OC(=O)CCCC[P+](c1ccc(OC)cc1)(c1ccc(OC)cc1)c1ccc(OC)cc1)[C@@H]32", "growth": "-97.4% (active)"}, {"compound": "CC1=C(CCC=NNC(N)=O)C2=C(C)C3(CC3)[C@@](C)(O)C(=O)C2=C1", "growth": "-99.1% (active)"}, {"compound": "CC[C@@]12CC(C(=O)OC)=C3Nc4cc5c(cc4[C@@]34CCN(C[C@H]3O[C@H]31)[C@@H]24)[C@@H]1[C@H](O5)[C@@H](O)[C@@]2(CC)CC(C(=O)OC)=C3Nc4cc(OC)ccc4[C@@]34CCN1[C@@H]24", "growth": "21.7%"}, {"compound": "CCOP(=O)(CC(F)(F)C(F)(F)F)OCC", "growth": "-48.6% (active)"}, {"compound": "CC1=C2C(=C[C@@](C)(COP(=O)(Oc3ccccc3)Oc3ccccc3)[C@@H]2O)C(=O)[C@@](C)(O)C12CC2", "growth": "-99.1% (active)"}, {"compound": "CC(=O)Oc1ccccc1C(=O)NC([Se])=NC1CCCCC1", "growth": "-84.7% (active)"}, {"compound": "C[C@H]1[C@H](OC(=O)CCC(=O)N(CCCc2cn(-c3ccc(CN4CCOCC4)cc3)nn2)CCNc2ccnc3cc(Cl)ccc23)O[C@@H]2OC3(C)CC[C@H]4[C@H](C)CC[C@@H]1[C@@]24OO3", "growth": "-73% (active)"}, {"compound": "O=C(/C=C/c1ccc(Cl)cc1)c1nc2ccccc2n1Cc1ccc(F)cc1", "growth": "-41.7% (active)"}, {"compound": "CC1=C(CCC=O)C2=C(C)C3(CC3)[C@@](C)(O)C(=O)C2=C1", "growth": "-100% (active)"}, {"compound": "O=C(NC([Se])=NC1CCCCC1)c1ccc2c(c1)OCO2", "growth": "56.9%"}, {"compound": "C[C@H]1[C@H](OC(=O)CCC(=O)N(CCCc2cn(-c3ccc(C#N)cc3)nn2)CCNc2ccnc3cc(Cl)ccc23)O[C@@H]2OC3(C)CC[C@H]4[C@H](C)CC[C@@H]1[C@@]24OO3", "growth": "44.5%"}, {"compound": "C[C@H]1[C@@H](Oc2ccc(-c3cn(-c4ccnc5cc(Cl)ccc45)nn3)cc2)O[C@@H]2OC3(C)CC[C@H]4[C@H](C)CC[C@@H]1[C@@]24OO3", "growth": "30.5%"}, {"compound": "COc1ccc(/C=C/C(=O)c2nc3ccccc3n2Cc2ccc(Br)cc2)cc1", "growth": "78.3%"}, {"compound": "COC(=O)CCn1c(-c2ccc(-n3cc(-c4ccc(O[C@H]5O[C@@H]6OC7(C)CC[C@H]8[C@H](C)CC[C@@H]([C@H]5C)[C@@]68OO7)cc4)nn3)cc2)nc2ccccc21", "growth": "20.9%"}, {"compound": "C[C@H]1[C@H](OC(=O)CCC(=O)N(CCCc2cn(-c3ccc([N+](=O)[O-])cc3)nn2)CCNc2ccnc3cc(Cl)ccc23)O[C@@H]2OC3(C)CC[C@H]4[C@H](C)CC[C@@H]1[C@@]24OO3", "growth": "38.1%"}]}]}
